# Tests used:
# Experiment in all cases: PBM binding z-score (relative to random genomic background probes); higher = stronger binding; sequences stand for … in GC…GCGATTGACAGCGTAGAATGAAGG
# [1] = tested on: FXR:RXRa (NR concentration 270 nM, RXRa partner concentration 90 nM)
# How it was run: (§1)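 Binding z-scores were set against random background probes. The data came from custom Agilent 4×180K protein-binding microarrays carrying double-stranded probes with 34-nt variable regions, incubated 1 h with ligand-free nuclear receptor dimers. Partner-specific antibodies detected binding, and scanned fluorescence was regression-normalized.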
# [2] = tested on: LXRa:RXRa (NR concentration 270 nM, RXRa partner concentration 90 nM)
# How it was run: as §1
# [3] = tested on: LXRa homodimer (NR concentration 270 nM)
# How it was run: as §1
# [4] = tested on: LXRb:RXRa (NR concentration 270 nM, RXRa partner concentration 90 nM)
# How it was run: as §1
# [5] = tested on: LXRb homodimer (NR concentration 270 nM)
# How it was run: as §1
# [6] = tested on: PPARa:RXRa (NR concentration 270 nM, RXRa partner concentration 90 nM)
# How it was run: as §1
# [7] = tested on: PPARg:RXRa (NR concentration 180 nM, RXRa partner concentration 90 nM)
# How it was run: as §1
# [8] = tested on: PPARg:RXRa 270nM:90nM, anti-RXR (NR concentration 270 nM, RXRa partner concentration 90 nM)
# How it was run: as §1
# [9] = tested on: PPARg:RXRa 30nM:10nM, anti-RXR (NR concentration 30 nM, RXRa partner concentration 10 nM)
# How it was run: as §1
# [10] = tested on: PPARg:RXRa 90nM:30nM, anti-RXR (NR concentration 90 nM, RXRa partner concentration 30 nM)
# How it was run: as §1
# [11] = tested on: PPARg:RXRa DBDmut IVT, anti-RXR (DBD mutation: RXRa K156A/R161A, NR concentration 270 nM, RXRa partner concentration 90 nM)
# How it was run: as §1
# [12] = tested on: PPARg:RXRa IVT, anti-PPARg (NR concentration 270 nM, RXRa partner concentration 90 nM)
# How it was run: as §1
# [13] = tested on: PPARg DBDmut:RXRa IVT, anti-PPARg (DBD mutation: PPARg1 K132A/R137A, NR concentration 270 nM, RXRa partner concentration 90 nM)
# How it was run: as §1
# [14] = tested on: PPARg DBDmut IVT, anti-PPARg (DBD mutation: PPARg1 K132A/R137A, NR concentration 270 nM)
# How it was run: as §1
# [15] = tested on: PPARg homodimer (NR concentration 180 nM)
# How it was run: as §1
# [16] = tested on: PXR:RXRa (NR concentration 270 nM, RXRa partner concentration 90 nM)
# How it was run: as §1
# [17] = tested on: PXR homodimer (NR concentration 270 nM)
# How it was run: as §1
# [18] = tested on: RARa:RXR (NR concentration 270 nM, RXRa partner concentration 90 nM)
# How it was run: as §1
# [19] = tested on: RARa homodimer (NR concentration 270 nM)
# How it was run: as §1
# [20] = tested on: RARb:RXRa (NR concentration 270 nM, RXRa partner concentration 90 nM)
# How it was run: as §1
Sequence,PBM binding z-score [1],PBM binding z-score [2],PBM binding z-score [3],PBM binding z-score [4],PBM binding z-score [5],PBM binding z-score [6],PBM binding z-score [7],PBM binding z-score [8],PBM binding z-score [9],PBM binding z-score [10],PBM binding z-score [11],PBM binding z-score [12],PBM binding z-score [13],PBM binding z-score [14],PBM binding z-score [15],PBM binding z-score [16],PBM binding z-score [17],PBM binding z-score [18],PBM binding z-score [19],PBM binding z-score [20]
TCTAGCAGGCCAGAGGGTCACTCATGAGGTACGG,0.745,0.822,-0.462,0.852,-1.1,2.2,1.64,2.87,2.19,2.63,0.668,1.02,-0.735,-1.14,0.486,1.64,-0.579,2.5,-0.79,2.24
ACCGAAAGGTCGACGAGGTGAGTATACACCGTTT,4.37,3.09,0.178,2.83,-0.0188,4.42,2.71,3.21,0.781,2.02,1.08,2.03,0.47,0.38,1.27,2.93,0.279,3.29,0.4,4.19
CAGCCTAGGGCAGGGCCAGTATAGGAGGAACGTT,-0.713,-0.785,-0.921,-1.11,-1.4,-0.747,-0.037,-0.861,-0.884,-1.24,-0.842,-0.372,-2.01,-1.9,-1.39,-1.13,-0.815,-0.853,-0.656,0.716
TCATATAGGTAAAAAGTGAAAGTCGGTGTGGTAA,1.13,1.01,0.0735,0.858,-0.108,2.62,3.5,5.44,5.22,5.77,4.48,2.54,1,0.168,0.986,0.581,0.658,0.666,0.947,0.366
GCTCGGAGGCCAAGGTCAGAGCTTTGTCCGTAGA,1.41,1.03,-0.427,0.907,-1.5,1.85,0.0755,1.47,-0.393,0.573,0.637,0.382,-1.23,-1.94,1.18,1.64,-0.446,1.82,-1.6,3.45
CCTAGCAGGCCAATCTGGCTCACTCAAGGCTTGA,-0.716,-0.911,-0.459,-0.999,-0.737,-0.434,-0.54,-0.642,-0.916,-1.12,1.35,0.117,-2.07,-1.06,-0.294,-0.913,-1.16,-0.795,-0.522,-0.16
CGAACTAGGTCATTGACAGGACAGTGACTAGTAA,4.31,2.96,0.385,1.79,0.0478,4.71,7.47,6.11,3.43,5.59,8.03,8.27,2.04,1.38,0.886,1.81,0.0529,2.44,0.0227,3.58
CGACCAAGGTCAAGGTCAGTGAAAGAGACTCGAA,7.76,5.28,0.72,4.53,0.222,6.07,6.71,6.54,2.6,5.32,3.29,4.75,0.143,-0.162,3.87,4.59,0.777,4.89,1.42,5.78
CCTATTAGTTGACCATAAGTGCAACCGAAGCTCG,0.669,0.833,1.25,0.757,1.09,0.517,0.672,0.74,0.581,0.574,0.899,0.364,1.12,0.839,1.89,1.11,1.66,0.812,2.6,0.81
CCTACTGGGCCATCAGGTCATTTATATCAACGTT,1.48,1.03,1.99,1.81,0.176,2.79,2.76,3.29,1.06,2.57,3.78,5.03,0.0191,0.266,1.09,1.59,0.478,2.06,0.492,1.75
CTCGAAGGGTCGGTTGAGGTGAGTATACGGATAA,2.14,0.689,-0.0739,0.752,-0.256,1.37,0.221,0.4,0.00814,0.0401,-0.575,0.478,-0.346,0.307,0.548,1.86,0.399,1.32,-0.148,1.88
ATCGAAAGTTCGAGGTGAGTATAGAGAAAGGGAA,0.831,1,-0.204,0.703,-0.225,1.76,0.648,0.797,0.3,0.478,-0.474,0.844,0.383,0.642,0.238,0.98,0.157,1.01,-0.05,2.53
CTCGAAAGGTCGGTTGAGATGAGTATACGGATAA,1.6,1.27,0.0638,1.32,-0.0369,2.34,0.617,0.887,0.602,0.615,-0.21,0.247,0.456,0.37,0.803,1.01,0.26,1.37,0.533,2.86
CCTTACGGGTCACTCCAGGTTATAGCTTCGGAGT,5.46,7.43,1.7,4.64,0.284,4.05,3.22,3.66,1,2.17,3.23,3.56,0.585,0.163,2.23,4.98,0.446,3.52,1.34,3.72

# Reference: the supplement of paper PMC6555819
